These results are taken from PMC7862700, “An all-to-all approach to the identification of sequence-specific readers for epigenetic DNA modifications on cytosine”.

What all share (experiment): DAPPL (digital affinity profiling via proximity ligation, sequencing); 10 mM Tris-HCl pH 7.5, 50 mM NaCl, 1 mM DTT, 4% glycerol, room temperature, 30 min; GST-TFs on glutathione beads, 16-mer random dsDNA library, 0.1% formaldehyde crosslink after washing; high values mean tight binding
One experiment has as its target T1, FEV (Homo sapiens, UniProt Q99581 1-238).
T1 sequence: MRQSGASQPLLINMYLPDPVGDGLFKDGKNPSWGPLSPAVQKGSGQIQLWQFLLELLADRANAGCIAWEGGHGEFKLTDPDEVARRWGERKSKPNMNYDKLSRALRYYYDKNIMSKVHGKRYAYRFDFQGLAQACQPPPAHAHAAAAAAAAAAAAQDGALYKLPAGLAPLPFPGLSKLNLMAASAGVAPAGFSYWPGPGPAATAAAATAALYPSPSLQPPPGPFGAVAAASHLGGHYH
The conditions noted are these: protein: recombinant; tags: N-terminal GST; dsDNA, one strand shown. In outline:
(§1)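 In yeast, human transcription factors were expressed with a GST fusion, then pulled down on glutathione beads and given DNA barcodes. Pooled with a tag-only sample, they were exposed to 200 nmole of a 16-mer random double-stranded DNA library (Tris/NaCl/DTT/glycerol buffer, room temperature, 30 min), washed, crosslinked with 0.1% formaldehyde, proximity-ligated using BsaI/T4 ligase for 1 h at 37 °C, PCR-amplified and read on an Illumina NextSeq500. Each hexamer's frequency of reads for a factor, divided by the matching frequency for the tag-only sample, gives the binding signal.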

A further experiment concerns the target ETV5 (Homo sapiens, UniProt P41161 1-510). The conditions noted are these: protein: recombinant; tags: N-terminal GST; dsDNA, one strand shown. In outline: as §1
In the next experiment the target is HSF1 (Homo sapiens, UniProt Q00613 1-529). The note with it: protein: recombinant; tags: N-terminal GST; chain copies: 3; dsDNA, one strand shown. In outline: as §1
Sequence of HSF1 (Q00613 whole entry): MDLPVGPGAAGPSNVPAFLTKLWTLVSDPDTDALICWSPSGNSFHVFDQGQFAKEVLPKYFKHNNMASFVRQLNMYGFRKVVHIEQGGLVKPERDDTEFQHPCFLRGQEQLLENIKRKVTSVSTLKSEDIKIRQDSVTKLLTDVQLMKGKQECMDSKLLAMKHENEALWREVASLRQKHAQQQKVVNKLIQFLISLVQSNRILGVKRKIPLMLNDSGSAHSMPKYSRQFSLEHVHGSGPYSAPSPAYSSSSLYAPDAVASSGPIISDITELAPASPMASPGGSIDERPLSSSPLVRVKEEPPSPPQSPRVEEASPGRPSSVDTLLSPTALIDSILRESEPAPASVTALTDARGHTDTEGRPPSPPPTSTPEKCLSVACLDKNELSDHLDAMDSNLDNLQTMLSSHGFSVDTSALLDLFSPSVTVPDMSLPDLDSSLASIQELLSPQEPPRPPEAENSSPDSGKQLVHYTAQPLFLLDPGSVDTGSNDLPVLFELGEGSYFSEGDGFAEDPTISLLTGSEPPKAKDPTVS
A further experiment addresses T2, SPIC (Homo sapiens, UniProt Q8N5J4 1-248).
T2 sequence: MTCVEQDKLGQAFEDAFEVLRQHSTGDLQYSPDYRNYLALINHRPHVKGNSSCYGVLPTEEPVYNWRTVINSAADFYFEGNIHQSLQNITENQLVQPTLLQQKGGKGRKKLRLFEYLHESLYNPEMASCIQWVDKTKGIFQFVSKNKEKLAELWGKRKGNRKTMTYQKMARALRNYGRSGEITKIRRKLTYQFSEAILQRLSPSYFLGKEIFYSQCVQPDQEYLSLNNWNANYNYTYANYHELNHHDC
The conditions noted are these: protein: recombinant; tags: N-terminal GST; dsDNA, one strand shown. In outline: as §1

The target in a further experiment is ELF4 (Homo sapiens, UniProt Q99607 1-663). The conditions noted are these: protein: recombinant; tags: N-terminal GST; dsDNA, one strand shown. Put shortly:
as §1

For the next experiment, the target named is T3, ELK4 (Homo sapiens, UniProt P28324-2 1-405).
T3 sequence: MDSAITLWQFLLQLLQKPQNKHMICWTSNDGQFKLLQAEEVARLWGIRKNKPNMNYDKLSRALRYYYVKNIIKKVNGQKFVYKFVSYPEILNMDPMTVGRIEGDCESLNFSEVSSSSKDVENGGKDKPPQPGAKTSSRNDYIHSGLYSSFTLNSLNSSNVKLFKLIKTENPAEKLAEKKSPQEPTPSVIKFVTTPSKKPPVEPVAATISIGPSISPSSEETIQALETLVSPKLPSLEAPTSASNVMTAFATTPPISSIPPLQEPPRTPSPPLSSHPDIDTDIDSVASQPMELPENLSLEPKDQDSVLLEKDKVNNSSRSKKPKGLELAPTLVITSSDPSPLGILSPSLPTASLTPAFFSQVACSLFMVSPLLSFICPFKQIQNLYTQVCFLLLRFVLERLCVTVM
The conditions noted are these: protein: recombinant; tags: N-terminal GST; dsDNA, one strand shown. Put shortly:
as §1

Another experiment deals with T4, ETV2 (Homo sapiens, UniProt O00321 1-342).
T4 sequence: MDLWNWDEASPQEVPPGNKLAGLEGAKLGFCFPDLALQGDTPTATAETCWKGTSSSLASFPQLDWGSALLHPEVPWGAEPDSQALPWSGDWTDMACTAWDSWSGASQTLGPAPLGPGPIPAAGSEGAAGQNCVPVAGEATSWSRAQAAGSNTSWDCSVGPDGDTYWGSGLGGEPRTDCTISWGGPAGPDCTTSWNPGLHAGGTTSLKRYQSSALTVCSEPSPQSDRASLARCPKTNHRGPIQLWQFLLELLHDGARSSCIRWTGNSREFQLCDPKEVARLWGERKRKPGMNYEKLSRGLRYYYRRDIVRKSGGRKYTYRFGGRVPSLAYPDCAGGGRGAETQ
The note with it: protein: recombinant; tags: N-terminal GST; dsDNA, one strand shown. In outline:
as §1

For the next experiment, the target named is T5, ELF3 (Homo sapiens, UniProt P78545 1-371).
T5 sequence: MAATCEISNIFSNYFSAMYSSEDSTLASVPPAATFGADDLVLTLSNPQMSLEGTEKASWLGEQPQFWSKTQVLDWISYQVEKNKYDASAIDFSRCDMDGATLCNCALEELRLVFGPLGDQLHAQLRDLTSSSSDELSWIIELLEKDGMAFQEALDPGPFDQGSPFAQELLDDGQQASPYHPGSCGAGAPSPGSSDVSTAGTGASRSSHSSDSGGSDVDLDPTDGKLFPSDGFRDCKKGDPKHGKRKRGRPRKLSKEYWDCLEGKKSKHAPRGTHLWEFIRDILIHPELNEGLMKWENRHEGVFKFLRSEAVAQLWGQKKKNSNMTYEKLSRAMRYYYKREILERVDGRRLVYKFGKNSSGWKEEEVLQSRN
The note with it: protein: recombinant; tags: N-terminal GST; dsDNA, one strand shown. In outline:
as §1

A further experiment concerns the target CRX (Homo sapiens, UniProt O43186 1-299). The conditions noted are these: protein: recombinant; tags: N-terminal GST; dsDNA, one strand shown. Put shortly: as §1
The target in a further experiment is ETV1 (Homo sapiens, UniProt P50549 1-477). The conditions noted are these: protein: recombinant; tags: N-terminal GST; dsDNA, one strand shown. Put shortly:
as §1

Sequence of CRX (O43186 whole entry): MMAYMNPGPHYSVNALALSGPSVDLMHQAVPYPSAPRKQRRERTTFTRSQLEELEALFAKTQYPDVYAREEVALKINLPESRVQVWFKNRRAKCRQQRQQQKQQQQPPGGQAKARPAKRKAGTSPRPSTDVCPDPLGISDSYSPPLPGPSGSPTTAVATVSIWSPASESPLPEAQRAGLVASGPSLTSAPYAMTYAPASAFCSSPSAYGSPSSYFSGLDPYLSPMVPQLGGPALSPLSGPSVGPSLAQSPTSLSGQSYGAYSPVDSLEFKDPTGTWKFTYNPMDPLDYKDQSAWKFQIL
Sequence of ELF4 (Q99607 whole entry): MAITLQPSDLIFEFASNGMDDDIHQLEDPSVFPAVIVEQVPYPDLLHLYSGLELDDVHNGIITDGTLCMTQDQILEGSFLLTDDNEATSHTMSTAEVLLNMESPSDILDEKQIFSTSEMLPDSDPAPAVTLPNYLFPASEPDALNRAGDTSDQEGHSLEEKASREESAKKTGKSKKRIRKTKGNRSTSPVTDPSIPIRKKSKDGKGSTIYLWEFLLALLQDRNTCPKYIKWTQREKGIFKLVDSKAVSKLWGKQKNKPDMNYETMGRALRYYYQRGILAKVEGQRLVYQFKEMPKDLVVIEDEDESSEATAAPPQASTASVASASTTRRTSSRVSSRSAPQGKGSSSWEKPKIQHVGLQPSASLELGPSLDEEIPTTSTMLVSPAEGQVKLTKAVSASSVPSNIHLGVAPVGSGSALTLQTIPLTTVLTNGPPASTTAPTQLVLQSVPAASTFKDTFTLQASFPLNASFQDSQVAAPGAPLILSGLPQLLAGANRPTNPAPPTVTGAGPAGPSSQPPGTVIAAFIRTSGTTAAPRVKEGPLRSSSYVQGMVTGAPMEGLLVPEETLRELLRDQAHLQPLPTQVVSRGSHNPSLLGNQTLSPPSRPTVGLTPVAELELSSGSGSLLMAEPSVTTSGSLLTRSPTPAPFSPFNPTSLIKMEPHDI
Sequence of ETV5 (P41161 whole entry): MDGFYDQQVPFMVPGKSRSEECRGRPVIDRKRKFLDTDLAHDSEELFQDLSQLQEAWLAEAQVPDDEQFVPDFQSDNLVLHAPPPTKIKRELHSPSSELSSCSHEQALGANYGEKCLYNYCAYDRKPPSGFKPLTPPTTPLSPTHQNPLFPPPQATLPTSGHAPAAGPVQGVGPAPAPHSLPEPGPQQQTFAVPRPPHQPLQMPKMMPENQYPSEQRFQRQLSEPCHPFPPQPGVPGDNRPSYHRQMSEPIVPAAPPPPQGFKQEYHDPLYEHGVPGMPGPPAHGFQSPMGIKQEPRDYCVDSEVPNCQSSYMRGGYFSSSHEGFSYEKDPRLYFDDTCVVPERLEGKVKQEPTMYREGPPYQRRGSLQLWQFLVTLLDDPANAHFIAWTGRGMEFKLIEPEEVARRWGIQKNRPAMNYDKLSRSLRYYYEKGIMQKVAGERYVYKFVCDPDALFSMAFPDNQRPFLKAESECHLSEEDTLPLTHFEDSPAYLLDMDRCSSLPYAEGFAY
Sequence of ETV1 (P50549 whole entry): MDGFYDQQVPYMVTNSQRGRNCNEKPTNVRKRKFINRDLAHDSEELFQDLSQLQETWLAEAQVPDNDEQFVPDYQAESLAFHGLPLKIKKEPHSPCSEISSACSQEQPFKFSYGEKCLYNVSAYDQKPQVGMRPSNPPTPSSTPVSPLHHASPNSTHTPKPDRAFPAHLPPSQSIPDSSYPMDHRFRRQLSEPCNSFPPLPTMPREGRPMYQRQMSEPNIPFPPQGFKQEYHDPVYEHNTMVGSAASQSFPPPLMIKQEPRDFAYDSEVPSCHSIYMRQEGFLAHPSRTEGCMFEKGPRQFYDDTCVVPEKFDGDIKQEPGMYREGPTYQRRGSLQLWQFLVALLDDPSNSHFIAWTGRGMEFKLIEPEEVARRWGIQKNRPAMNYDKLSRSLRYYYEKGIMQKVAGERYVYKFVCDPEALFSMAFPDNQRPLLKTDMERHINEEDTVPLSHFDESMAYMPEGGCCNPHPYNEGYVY

In the case of ATCCCC, the binding signal with FEV is 1.44 fold enrichment (6-mer frequency, TF over GST control); with ETV5 it was 1.37 fold enrichment (6-mer frequency, TF over GST control); with HSF1, 1.78 fold enrichment (6-mer frequency, TF over GST control); in the experiment with SPIC, 1.37 fold enrichment (6-mer frequency, TF over GST control); in the experiment with ELF4, 1.37 fold enrichment (6-mer frequency, TF over GST control); with ELK4, 1.44 fold enrichment (6-mer frequency, TF over GST control). Besides, the binding signal with ETV2 is 1.39 fold enrichment (6-mer frequency, TF over GST control); in the experiment with ELF3 it was 1.53 fold enrichment (6-mer frequency, TF over GST control); with CRX it was 2.37 fold enrichment (6-mer frequency, TF over GST control); in the experiment with ETV1, 1.43 fold enrichment (6-mer frequency, TF over GST control).
Consider CATTCC, for which the binding signal was 1.21 fold enrichment (6-mer frequency, TF over GST control) in the experiment with FEV; 1.29 fold enrichment (6-mer frequency, TF over GST control) in the experiment with ETV5; 1.67 fold enrichment (6-mer frequency, TF over GST control) with HSF1; 1.11 fold enrichment (6-mer frequency, TF over GST control) with SPIC; 1.27 fold enrichment (6-mer frequency, TF over GST control) with ELF4; 1.28 fold enrichment (6-mer frequency, TF over GST control) with ELK4. For the same sequence, the binding signal with ETV2 was 1.31 fold enrichment (6-mer frequency, TF over GST control); with ELF3, 1.2 fold enrichment (6-mer frequency, TF over GST control); with CRX, 1.07 fold enrichment (6-mer frequency, TF over GST control); with ETV1 it was 1.19 fold enrichment (6-mer frequency, TF over GST control).
With AGCTTA, the binding signal in the experiment with FEV is 1.06 fold enrichment (6-mer frequency, TF over GST control); with ETV5, 1.07 fold enrichment (6-mer frequency, TF over GST control); with HSF1, 1.94 fold enrichment (6-mer frequency, TF over GST control); with SPIC it was 1.12 fold enrichment (6-mer frequency, TF over GST control); with ELF4, 1.11 fold enrichment (6-mer frequency, TF over GST control); with ELK4, 1.08 fold enrichment (6-mer frequency, TF over GST control). Moreover, the binding signal is 1.14 fold enrichment (6-mer frequency, TF over GST control) with ETV2; 1.23 fold enrichment (6-mer frequency, TF over GST control) with ELF3; 3.13 fold enrichment (6-mer frequency, TF over GST control) with CRX; 1.23 fold enrichment (6-mer frequency, TF over GST control) with ETV1.
For ACCAAT, the binding signal in the experiment with FEV was 1.25 fold enrichment (6-mer frequency, TF over GST control); in the experiment with ETV5 it was 1.24 fold enrichment (6-mer frequency, TF over GST control); with HSF1, 1.16 fold enrichment (6-mer frequency, TF over GST control); with SPIC, 1.31 fold enrichment (6-mer frequency, TF over GST control); with ELF4 it was 1.38 fold enrichment (6-mer frequency, TF over GST control); with ELK4, 1.35 fold enrichment (6-mer frequency, TF over GST control). Besides, the binding signal was 1.13 fold enrichment (6-mer frequency, TF over GST control) in the experiment with ETV2; 1.28 fold enrichment (6-mer frequency, TF over GST control) with ELF3; 1.16 fold enrichment (6-mer frequency, TF over GST control) with CRX; 1.3 fold enrichment (6-mer frequency, TF over GST control) with ETV1.
Take AATTCG: the binding signal was 1.26 fold enrichment (6-mer frequency, TF over GST control) in the experiment with FEV; 1.31 fold enrichment (6-mer frequency, TF over GST control) with ETV5; 1.76 fold enrichment (6-mer frequency, TF over GST control) with HSF1; 1.43 fold enrichment (6-mer frequency, TF over GST control) in the experiment with SPIC; 1.26 fold enrichment (6-mer frequency, TF over GST control) with ELF4; 1.23 fold enrichment (6-mer frequency, TF over GST control) with ELK4. The binding signal is 1.19 fold enrichment (6-mer frequency, TF over GST control) with ETV2; 1.3 fold enrichment (6-mer frequency, TF over GST control) in the experiment with ELF3; 1.57 fold enrichment (6-mer frequency, TF over GST control) in the experiment with CRX; 1.18 fold enrichment (6-mer frequency, TF over GST control) in the experiment with ETV1.
For AATTAA, the binding signal with FEV was 1.14 fold enrichment (6-mer frequency, TF over GST control); with ETV5 it was 1.29 fold enrichment (6-mer frequency, TF over GST control); in the experiment with HSF1 it was 1.74 fold enrichment (6-mer frequency, TF over GST control); in the experiment with SPIC, 1.24 fold enrichment (6-mer frequency, TF over GST control); with ELF4, 1.26 fold enrichment (6-mer frequency, TF over GST control); in the experiment with ELK4, 1.26 fold enrichment (6-mer frequency, TF over GST control). Besides, the binding signal with ETV2 was 1.2 fold enrichment (6-mer frequency, TF over GST control); in the experiment with ELF3 it was 1.24 fold enrichment (6-mer frequency, TF over GST control); in the experiment with CRX it was 2.5 fold enrichment (6-mer frequency, TF over GST control); with ETV1, 1.26 fold enrichment (6-mer frequency, TF over GST control).
Regarding TAAAAG, the binding signal in the experiment with FEV was 1.08 fold enrichment (6-mer frequency, TF over GST control); with ETV5 it was 1.19 fold enrichment (6-mer frequency, TF over GST control); with HSF1 it was 1.43 fold enrichment (6-mer frequency, TF over GST control); in the experiment with SPIC, 1.14 fold enrichment (6-mer frequency, TF over GST control); with ELF4, 1.17 fold enrichment (6-mer frequency, TF over GST control); in the experiment with ELK4 it was 1.2 fold enrichment (6-mer frequency, TF over GST control). For the same sequence, the binding signal was 1.22 fold enrichment (6-mer frequency, TF over GST control) in the experiment with ETV2; 1.21 fold enrichment (6-mer frequency, TF over GST control) with ELF3; 1.72 fold enrichment (6-mer frequency, TF over GST control) with CRX; 1.18 fold enrichment (6-mer frequency, TF over GST control) in the experiment with ETV1.
As to TAAACT, the binding signal with FEV was 1.11 fold enrichment (6-mer frequency, TF over GST control); with ETV5, 1.23 fold enrichment (6-mer frequency, TF over GST control); in the experiment with HSF1, 1.3 fold enrichment (6-mer frequency, TF over GST control); with SPIC, 1.12 fold enrichment (6-mer frequency, TF over GST control); in the experiment with ELF4 it was 1.23 fold enrichment (6-mer frequency, TF over GST control); with ELK4, 1.11 fold enrichment (6-mer frequency, TF over GST control). Also, the binding signal with ETV2 is 1.27 fold enrichment (6-mer frequency, TF over GST control); with ELF3, 1.04 fold enrichment (6-mer frequency, TF over GST control); with CRX, 1.72 fold enrichment (6-mer frequency, TF over GST control); in the experiment with ETV1, 1.2 fold enrichment (6-mer frequency, TF over GST control).
